Pf growth 48h: Primary qHTS for delayed death inhibitors of the malarial parasite plastid, 48 hour incubation; P. falciparum luciferase growth in erythrocytes, 48 h; Potency, µM (highest dose often 28.7 µM), inactives show at the highest dose activity change, negative = inhibition, usual class: inhibitors; 5.9% of 310,000 active; AID 504832, 2011; note: potency is the fitted concentration of half-maximal effect; % is set by controls: 0 for no effect and ±100 for the full control effect
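Growth was read as firefly luciferase luminescence after a 48 h, 37 C, 5% CO2 exposure of compounds to reporter-bearing P. falciparum cultures (0.1% parasitemia, 2% hematocrit final) in Albumax-supplemented RPMI 1640.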
Pf growth 96h: Primary qHTS for delayed death inhibitors of the malarial parasite plastid, 96 hour incubation | P. falciparum luciferase reporter growth, 96 h | Potency, µM (doses to about 28.7 µM), inactives show at the highest dose activity change, negative = inhibition, usual class: inhibitors | 6.9% of 320,000 active; note: potency is the fitted concentration of half-maximal effect; % is set by controls: 0 for no effect and ±100 for the full control effect
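Plates of compound plus infected erythrocytes (2% hematocrit, 0.05% parasitemia final) incubate 96 hours, 37 C, 5% CO2. Detection reagent added; reduced luminescence from the parasites' luciferase reporter flags inhibition.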
Shiga inhibitor: A qHTS for Small Molecule Inhibitors of Shiga Toxin; Vero cells, Shiga toxin protein synthesis inhibition reporter; inhibition, % at 38.7 µM; 9.2% of 290,000 active; AID 2315, 2010; in the data active = inhibition mostly above about 28%, no sharp cut-off; inactive = mostly below about 43%; note: 0% is about no effect
NS1 inh: qHTS Assay for Inhibitors of Influenza NS1 Protein Function; Potency, µM (titrated, usually from 46.1 µM), without a hit: top-dose activity, positive = more growth; 0.4% of 270,000 active; AID 2326, 2010; calls by dose curve; note: potency is the fitted concentration of half-maximal effect; actives are rising curves; nearly all actives have a fitted effect of over 50% in size
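In this qHTS, NS1 from influenza A is expressed in budding yeast, where it slows growth. Cells are switched from glucose to 2% galactose medium (pH 6.0, -URA), treated with compound, and growth recovery is read at OD600.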
CHX counter: Cycloheximide Counterscreen for Small Molecule Inhibitors of Shiga Toxin; cell reporter, cycloheximide protein synthesis inhibition counterscreen; max response, %; 12% of 300,000 active; AID 2314, 2010; in the data active = max response mostly above about 13%, no sharp cut-off; inactive = mostly below about 14%; note: read at 38.3 µM for the half of the compounds with a filed dose; 0% is about no effect
* hit, by the source's call; ? = inconclusive; · = no result given; [ ] = dose if it differs, or a comment. A selection: hits, their analogues and other compounds. The true share with any hit is near 21%. Unless noted, calls come from the whole dose curve; as a rule, active = well fitted inhibition curve with a large enough effect; inconclusive = small, poorly fitted or top-dose-only effect, or another doubt; inactive = no such curve, though single readings can be large or run the other way.

SMILES | Pf growth 48h | Pf growth 96h | Shiga inhibitor | NS1 inh | CHX counter
CC(Sc1cnccn1)C(=O)O (centres undefined) | 20.3% | 33.0% | -8.3 | -0.5% | -0.7
CCN1CCN(CC(=O)N2N=CCC2c2ccccc2)CC1 (centres undefined) | 16.8% | 23.6% | 18.5 | 2.1% | -2.1
Cc1ccccc1Nc1nc(N)nc(CN2CCN(C(=O)c3ccccc3)CC2)n1 | -7.5% | -21.4% | 25.7 | 1.3% | -1.7
O=C(N/N=C\c1c[nH]c2ccccc12)c1ccc(O)cc1 | 35.4% | 5.5% | 63.2* | 0.7% | 39.2*
Cc1nc(SCC(=O)c2ccccc2)n[nH]1 | 44.1% | 30.7% | 15.1 | -53.2% | 63.2
N#CCSc1nnc(-c2c[nH]c3ccccc23)o1 | -5.5% | ? | -11.9 | 15.7% | -2.9
COc1cc(CNc2ccc(N3CCCC3)cc2)cc(Cl)c1OC | 3.29µM* | 40.0% | 31.6 | 12.6% | 19.0
CC1CCN(C(=O)COc2ncnc3ccccc23)CC1 | 51.4% | 52.6% | 37.3* | · | 23.0
CCCc1nc2ccccc2n2cc3c(=O)n(C)c(=O)n(C)c3c12 | · | · | · | 8.0% | ·
CCC(C)n1c(SCc2ccccc2)nc2ccsc2c1=O (centres undefined) | ? | 4.15µM* | 5.9 | -22.8% | -3.9
Cc1ccc(C(=O)NC(=S)Nc2ccc(N3CCOCC3)cc2)c(C)c1 | ? | ? | 7.4 | 10.7% | 8.3
O=C(NCc1cc(C(F)(F)F)cc(C(F)(F)F)c1)C1CC(c2cccc([N+](=O)[O-])c2)=NO1 (centres undefined) | -1.6% | ? | -6.1 | -9.5% | 4.4
C/C=C(\C)C(=O)N1CC2(CC(c3cccc(NC(=O)COc4ccc(Cl)cc4)c3)=NO2)C[C@@H]1C(N)=O (some centres undefined) | 11.7µM* | ? | 29.8 | -3.4% | -3.3
CCN(CC)CCN(C(=O)c1ccc2c(c1)OCCO2)c1nc2cc3c(cc2s1)OCO3 | 6.6% | 29.3% | -14.6 | -2.2% | -4.0
Cc1nn(Cc2ccccc2)c(=O)n1N(C)c1ncc(C(F)(F)F)cc1Cl | ? | · | -10.6 | -95.2% | -3.1
CC(=Nc1ccccc1)C1=C(O)CCCC1=O | 2.4% | 11.7µM* | -1.8 | 3.5% | -5.4
CCCN1CCN(C(=O)c2cc3c(s2)-c2ccccc2OC3)CC1 | 49.2% | 24.0% | 31.5* | -10.4% | 26.1*
Cn1c(=N)n(CC(=O)c2ccc(F)cc2)c2ccccc21 | · | 190.8% | 67.6* | -4.9% | 36.8*
CCN1C(=O)[C@H]2[C@@H](c3ccc(C)cc3)N3C(=O)N(c4cccc(F)c4)C(=O)[C@@]3(CC)[C@H]2C1=O | 1.5% | ? | -4.4 | -1.5% | -1.5
COc1ccc(C2CC(=O)c3cnn(-c4nc(C)cc(C)n4)c3C2)cc1 (centres undefined) | ? | ? | -5.7 | · | -4.5
C=CCc1c(C)[nH]c2ccc(C)cc2c1=O | 1.47µM* | · | 69.9* | -46.3% | 30.8*
O=C(NO)c1ccccc1O | ? | -17.2% | 13.7 | 5.8% | -3.1
Cc1ccc(/C=N/NC(=O)c2nnn(-c3nonc3N)c2C(C)C)s1 | -16.2% | ? | 8.9 | -3.4% | 7.8
C=CCc1ccc(OCC(O)COCC)c(OC)c1 (centres undefined) | 161.3% | 86.7% | 127.5* | 4.3% | 35.6*
COc1ccc(/C=N/NC(=O)c2[nH]ncc2Br)c(OC)c1 | 21.2% | 28.4% | 68.0* | 7.3% | 38.5*
SMILES | Pf growth 48h | Pf growth 96h | Shiga inhibitor | NS1 inh | CHX counter
Cc1ccc(NC(=S)Nc2cccc3ccccc23)cc1 | ? | -7.7% | 78.2* | 19.6% | 89.7*
COc1ccc(-c2csc3ncnc(Oc4cccc5ccc(C)nc45)c23)cc1 | ? | ? | -10.5 | 10.2% | 0.1
CC1CN(/C=C/C=O)C(C)CC1OC(=O)c1ccccc1 (centres undefined) | -16.2% | ? | -12.3 | 0.9% | -2.7
Cc1c(NS(=O)(=O)c2ccc(NC(=O)CCC(=O)O)cc2)c(=O)n(-c2ccccc2)n1C | · | 0.7% | -2.5 | -5.1% | -3.0
Cc1cc(C)nc(N/N=C/C=C/c2ccccc2)n1 | 1.8% | ? | 56.7* | -8.8% | 29.3*
CCOc1ccc(-n2c(O)cc(=O)[nH]c2=O)cc1 | 55.2% | -6.0% | 8.1 | ? | 12.4
Cc1ccccc1NC(=O)c1cnc2ccccn2c1=O | 44.4% | 6.57µM* | 86.1* | -54.2% | 78.9*
CC1(C)Cc2c(sc3nnn(Cc4ccc(Cl)cc4)c(=O)c23)CO1 | -16.3% | ? | 12.5 | -7.5% | -0.8
O=C(Nc1ccnc(-c2ccncc2)n1)c1ccccc1Cl | -8.6% | 38.1% | -8.6 | · | -3.1
COc1ccc(C(O)C(CN2CCOCC2)c2ccccc2)cc1 (centres undefined) | ? | 9.28µM* | 23.4 | 11.5% | 5.6
O=C(Nc1ccc(F)c(F)c1)C1=COCCO1 | 21.9% | 44.9% | · | · | ·
